The results in this text go back to publication PMC11006913.

Numbering of substitutions follows the chain as printed.

Holding throughout (experiment): PBM; 200 nM protein, PBS
Common to all, as to settings: dsDNA, one strand shown

The target of experiment [1] is T1, PAX4 (Homo sapiens, UniProt O43316 9-242, R200K).
T1 sequence: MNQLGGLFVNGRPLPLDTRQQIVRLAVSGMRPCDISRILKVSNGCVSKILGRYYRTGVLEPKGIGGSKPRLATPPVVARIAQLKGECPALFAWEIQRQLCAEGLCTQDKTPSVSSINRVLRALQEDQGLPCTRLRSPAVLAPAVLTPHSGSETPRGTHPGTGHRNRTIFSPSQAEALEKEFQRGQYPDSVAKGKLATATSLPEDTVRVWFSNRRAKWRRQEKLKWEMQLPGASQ

Experiment [2] deals with T2, PAX4 (Homo sapiens, UniProt O43316 9-242).
T2 sequence: T1 sequence with K192R

Experiment [3] has as its target T3, PAX4 (Homo sapiens, UniProt O43316 9-242, R200Q).
T3 sequence: T1 sequence with K192Q

Experiment [4] addresses T4, PAX4 (Homo sapiens, UniProt O43316 9-242, F177V).
T4 sequence: T1 sequence with F169V, K192R

For experiment [5], the target named is T5, PAX4 (Homo sapiens, UniProt O43316 9-242, F177Y).
T5 sequence: T1 sequence with F169Y, K192R

In experiment [6] the target is T6, PAX4 (Homo sapiens, UniProt O43316 9-242, R227W).
T6 sequence: T1 sequence with K192R, R219W

As for CTGAGCGC, the binding signal with PAX4 [1] is 9.25 upbm affinity estimate (log intensity, higher = more binding, comparable within an allelic series); with PAX4 [2], 9.2 upbm affinity estimate (log intensity, higher = more binding, comparable within an allelic series); with PAX4 [3], 9.31 upbm affinity estimate (log intensity, higher = more binding, comparable within an allelic series); in the experiment with PAX4 [4] it was 9.15 upbm affinity estimate (log intensity, higher = more binding, comparable within an allelic series); with PAX4 [5] it was 9.2 upbm affinity estimate (log intensity, higher = more binding, comparable within an allelic series); in the experiment with PAX4 [6], 9.27 upbm affinity estimate (log intensity, higher = more binding, comparable within an allelic series).

In the case of CGACCTGC, the binding signal in the experiment with PAX4 [1] was 9.47 upbm affinity estimate (log intensity, higher = more binding, comparable within an allelic series); with PAX4 [2] it was 9.54 upbm affinity estimate (log intensity, higher = more binding, comparable within an allelic series); with PAX4 [3], 9.42 upbm affinity estimate (log intensity, higher = more binding, comparable within an allelic series); in the experiment with PAX4 [4], 9.26 upbm affinity estimate (log intensity, higher = more binding, comparable within an allelic series); in the experiment with PAX4 [5], 9.33 upbm affinity estimate (log intensity, higher = more binding, comparable within an allelic series); with PAX4 [6], 9.35 upbm affinity estimate (log intensity, higher = more binding, comparable within an allelic series).

For the sequence TGGGCCCA, the binding signal is 9.53 upbm affinity estimate (log intensity, higher = more binding, comparable within an allelic series) with PAX4 [1]; 9.41 upbm affinity estimate (log intensity, higher = more binding, comparable within an allelic series) with PAX4 [2]; 9.57 upbm affinity estimate (log intensity, higher = more binding, comparable within an allelic series) with PAX4 [3]; 9.2 upbm affinity estimate (log intensity, higher = more binding, comparable within an allelic series) with PAX4 [4]; 9.37 upbm affinity estimate (log intensity, higher = more binding, comparable within an allelic series) with PAX4 [5]; 9.35 upbm affinity estimate (log intensity, higher = more binding, comparable within an allelic series) in the experiment with PAX4 [6].

With CGAATTAG, the binding signal was 11.9 upbm affinity estimate (log intensity, higher = more binding, comparable within an allelic series) with PAX4 [1]; 12.5 upbm affinity estimate (log intensity, higher = more binding, comparable within an allelic series) in the experiment with PAX4 [2]; 12 upbm affinity estimate (log intensity, higher = more binding, comparable within an allelic series) in the experiment with PAX4 [3]; 10.3 upbm affinity estimate (log intensity, higher = more binding, comparable within an allelic series) with PAX4 [4]; 11.1 upbm affinity estimate (log intensity, higher = more binding, comparable within an allelic series) with PAX4 [5]; 10.9 upbm affinity estimate (log intensity, higher = more binding, comparable within an allelic series) in the experiment with PAX4 [6].

For GGAGGCAC, the binding signal in the experiment with PAX4 [1] was 9.34 upbm affinity estimate (log intensity, higher = more binding, comparable within an allelic series); with PAX4 [2], 9.31 upbm affinity estimate (log intensity, higher = more binding, comparable within an allelic series); in the experiment with PAX4 [3], 9.57 upbm affinity estimate (log intensity, higher = more binding, comparable within an allelic series); with PAX4 [4] it was 9.46 upbm affinity estimate (log intensity, higher = more binding, comparable within an allelic series); in the experiment with PAX4 [5], 9.46 upbm affinity estimate (log intensity, higher = more binding, comparable within an allelic series); with PAX4 [6], 9.48 upbm affinity estimate (log intensity, higher = more binding, comparable within an allelic series).

With CCGCGACC, the binding signal with PAX4 [1] is 9.37 upbm affinity estimate (log intensity, higher = more binding, comparable within an allelic series); with PAX4 [2] it was 9.36 upbm affinity estimate (log intensity, higher = more binding, comparable within an allelic series); with PAX4 [3], 9.36 upbm affinity estimate (log intensity, higher = more binding, comparable within an allelic series); with PAX4 [4], 9.17 upbm affinity estimate (log intensity, higher = more binding, comparable within an allelic series); with PAX4 [5], 9.23 upbm affinity estimate (log intensity, higher = more binding, comparable within an allelic series); with PAX4 [6], 9.24 upbm affinity estimate (log intensity, higher = more binding, comparable within an allelic series).

Consider AGGTTGCC, for which the binding signal is 9.39 upbm affinity estimate (log intensity, higher = more binding, comparable within an allelic series) with PAX4 [1]; 9.33 upbm affinity estimate (log intensity, higher = more binding, comparable within an allelic series) with PAX4 [2]; 9.49 upbm affinity estimate (log intensity, higher = more binding, comparable within an allelic series) with PAX4 [3]; 9.35 upbm affinity estimate (log intensity, higher = more binding, comparable within an allelic series) with PAX4 [4]; 9.33 upbm affinity estimate (log intensity, higher = more binding, comparable within an allelic series) with PAX4 [5]; 9.35 upbm affinity estimate (log intensity, higher = more binding, comparable within an allelic series) in the experiment with PAX4 [6].

For CGGCCGGC, the binding signal in the experiment with PAX4 [1] is 9.17 upbm affinity estimate (log intensity, higher = more binding, comparable within an allelic series); with PAX4 [2], 9.29 upbm affinity estimate (log intensity, higher = more binding, comparable within an allelic series); in the experiment with PAX4 [3], 9.07 upbm affinity estimate (log intensity, higher = more binding, comparable within an allelic series); with PAX4 [4], 9.01 upbm affinity estimate (log intensity, higher = more binding, comparable within an allelic series); in the experiment with PAX4 [5], 9 upbm affinity estimate (log intensity, higher = more binding, comparable within an allelic series); with PAX4 [6], 9.07 upbm affinity estimate (log intensity, higher = more binding, comparable within an allelic series).

ATTTAGAG: the binding signal with PAX4 [1] was 10.6 upbm affinity estimate (log intensity, higher = more binding, comparable within an allelic series); with PAX4 [2], 10.7 upbm affinity estimate (log intensity, higher = more binding, comparable within an allelic series); with PAX4 [3] it was 10.6 upbm affinity estimate (log intensity, higher = more binding, comparable within an allelic series); with PAX4 [4] it was 10.1 upbm affinity estimate (log intensity, higher = more binding, comparable within an allelic series); in the experiment with PAX4 [5], 10.2 upbm affinity estimate (log intensity, higher = more binding, comparable within an allelic series); with PAX4 [6], 10.2 upbm affinity estimate (log intensity, higher = more binding, comparable within an allelic series).

On to CGGGCCAC, for which the binding signal is 9.16 upbm affinity estimate (log intensity, higher = more binding, comparable within an allelic series) with PAX4 [1]; 9.26 upbm affinity estimate (log intensity, higher = more binding, comparable within an allelic series) with PAX4 [2]; 9.31 upbm affinity estimate (log intensity, higher = more binding, comparable within an allelic series) with PAX4 [3]; 9.28 upbm affinity estimate (log intensity, higher = more binding, comparable within an allelic series) in the experiment with PAX4 [4]; 9.41 upbm affinity estimate (log intensity, higher = more binding, comparable within an allelic series) with PAX4 [5]; 9.3 upbm affinity estimate (log intensity, higher = more binding, comparable within an allelic series) with PAX4 [6].

As for GCGAATTA, the binding signal with PAX4 [1] is 11.6 upbm affinity estimate (log intensity, higher = more binding, comparable within an allelic series); with PAX4 [2] it was 12.1 upbm affinity estimate (log intensity, higher = more binding, comparable within an allelic series); with PAX4 [3] it was 11.5 upbm affinity estimate (log intensity, higher = more binding, comparable within an allelic series); in the experiment with PAX4 [4], 10.3 upbm affinity estimate (log intensity, higher = more binding, comparable within an allelic series); with PAX4 [5] it was 10.8 upbm affinity estimate (log intensity, higher = more binding, comparable within an allelic series); in the experiment with PAX4 [6] it was 10.8 upbm affinity estimate (log intensity, higher = more binding, comparable within an allelic series).
